Legend:
Assay type in all cases: functional
Plasmodium falciparum [1] = test: GSK_TCMDC: Inhibition of Plasmodium falciparum 3D7 in whole red blood cells, using parasite LDH activity as an index of growth. Test compounds present at 2uM
Plasmodium falciparum [2] = test: GSK_TCMDC: Inhibition of Plasmodium falciparum Dd2 in whole red blood cells, using parasite LDH activity as an index of growth. Test compounds present at 2uM
HepG2 = test: GSK_TCMDC: Percent inhibition of human HepG2 cell line. Test compounds present at 10uM.

Compound	Inhibition (Plasmodium falciparum [1])	Inhibition (Plasmodium falciparum [2])	Inhibition (HepG2)
CC(Cc1ccc(CNC(=O)c2ccc(CC(C)NCCc3cccc(Cl)c3)cc2)cc1)NCCc1cccc(Cl)c1 (configuration not stated)	99%	66%	99%
CC1(C)[C@H]2CC[C@@H](CNc3nc(NCCc4c[nH]cn4)nc(Nc4ccc5c(c4)OCO5)n3)[C@@H]1C2	100%	88%	3%
CN1c2ccccc2Sc2cc(CNCCSCCNCc3ccc4c(c3)Sc3ccccc3N4C)ccc21.Cl	84%	44%	58%
CC(C)c1ccc(CN2CCC(CNC(=O)c3cc(-c4ccc(N(C)C)cc4)cs3)C2)cc1.O=C(O)C(F)(F)F (configuration not stated)	83%	32%	36%
CC(C)(C)C(=O)Nc1ccc(N2CCN(C(c3ccccc3)c3ccccc3)CC2)c(Cl)c1	92%	94%	0%
CCCCCCCN1CC[C@@H](CCCc2ccnc3ccc(OC)cc23)[C@@H](CNC)C1.O=C(O)C(=O)O	100%	95%	25%
COc1cc2nccc(Nc3ccc(OCc4ccccc4)cc3)c2cc1OC	100%	99%	35%
CC(=O)Nc1ncc(C(=O)Nc2cccc(-c3ccc(-c4nc5ccccc5[nH]4)cc3)c2)s1	100%	66%	12%
Cl.N=C(N)c1ccc(C=CC(=O)NCC(O)CNC(=O)C=Cc2ccc(C(=N)N)cc2)cc1 (configuration not stated)	90%	80%	0%
O=C(Cc1ccccn1)Nc1cccc(-c2cccc(-c3nc4cc(C(F)(F)F)ccc4[nH]3)c2)c1	95%	22%	26%
S=C(NCCCCCN1CCC(c2c[nH]c3ccccc23)CC1)Nc1cccc(I)c1	99%	14%	69%
O=C(C=Cc1ccc(-c2ccccc2)cc1)N1CCC(CCN2CCC(c3c[nH]c4ccccc34)CC2)CC1	87%	16%	44%
O=C(c1ccc(Cl)cc1)N1CCOC(CCN2CCC(c3ccccc3)CC2)(c2ccc(Cl)c(Cl)c2)C1 (configuration not stated)	98%	68%	19%
Cc1[nH]c(C)c(-c2ccc(OCc3cc(C(F)(F)F)cc(C(F)(F)F)c3)nc2)c(=O)c1Cl	98%	96%	19%
COc1cc(Cc2cnc(N)nc2N)cc(OCCCOc2ccccc2)c1OC	94%	2%	7%
CCOc1ncccc1CN1CCC(N2CCc3cc(NC(=O)c4cc(C)on4)ccc32)C1 (configuration not stated)	89%	96%	0%
CCN(CC)CCN(Cc1ccc(-c2ccc(C(F)(F)F)cc2)cc1)C(=O)Cn1c(CCc2cccc(F)c2F)c(C)c(=O)c2ccccc21.O=C(O)C(O)C(O)C(=O)O	87%	52%	61%
Cc1ncc([N+](=O)[O-])n1CCOC(=O)NC(NCC1COc2ccccc2O1)C(Cl)(Cl)Cl (configuration not stated)	100%	78%	0%
COc1ccc(Nc2ncc(OC)c(Nc3ccccc3C(N)=O)n2)cc1N1CCN(C)CC1.O=CO	100%	96%	63%
CCNc1cc(C(=O)N[C@@H](Cc2ccccc2)[C@H](O)CNC2(Cc3cccc(Cl)c3)CCC2)cc(N2CCCCS2(=O)=O)c1.Cl	95%	83%	22%

Compound	Inhibition (Plasmodium falciparum [1])	Inhibition (Plasmodium falciparum [2])	Inhibition (HepG2)
Cc1n[nH]c2cc(F)c(-c3cc(OC[C@@H](N)Cc4ccccc4)cnc3-c3ccoc3)cc12.O=C(O)C(F)(F)F	95%	15%	22%
CCN1CCN(CCCNc2c3ccc(Cl)cc3nc3ccc(OC)cc23)CC1.Cl	97%	100%	34%
CCn1cc(CN2CCCC(C(=O)Nc3ccc(-c4nc5ccccc5[nH]4)cc3)C2)cn1 (configuration not stated)	100%	26%	8%
COc1cccc(Cc2c(C)nc3nc(N)nc(N)c3c2C)c1.Cl	95%	1%	65%
O=C(O)C(F)(F)F.O=S(=O)(NC1CCN(c2ccnc3cc(Cl)ccc23)C1)c1ccc(C(F)(F)F)cc1 (configuration not stated)	100%	98%	20%
CC(C)(C)c1ccc(NC(=O)c2ccc(CN3CCCN(Cc4ccc(F)cc4)CC3)cc2)cc1.O=C(O)C(F)(F)F	87%	7%	55%
Oc1ccc2ccccc2c1C=NNc1nc(=Nc2ccccc2)[nH]c(=Nc2ccccc2)[nH]1	99%	73%	55%
CC(=O)N1N=C(c2ccccc2)Sc2c1nc(-c1ccc(Cl)cc1)n2C(C)=O	94%	18%	0%
O=C(Nc1cc(Cl)ccc1O)c1cc(-c2ccccc2O)no1	95%	79%	0%
COC(=O)c1cccc(CNCc2cccc(-c3ccc(-c4nc5ccccc5[nH]4)cc3)c2)c1.O=C(O)C(F)(F)F	99%	51%	0%
c1cncc(-c2cccc(CNc3nccc(Nc4ccc(OCCN5CCOCC5)cc4)n3)c2)c1	93%	27%	1%
O=C(/C=C/c1cccc(Cl)c1)NCCCCCN1CCC(c2c[nH]c3ccccc23)CC1	89%	17%	46%
O=C(/C=C/c1ccc(C(F)(F)F)cc1)NCCCCCN1CCCN(C(=O)Nc2ccc(Cl)c(C(F)(F)F)c2)CC1	99%	31%	64%
CC(=O)Oc1c(C2C=CCCC2)c(OC(C)=O)c2ccccc2c1OC(C)=O (configuration not stated)	95%	79%	10%
Cl.NCC1(c2nc(-c3ccc(Cl)c(O)c3)c(-c3ccncc3)[nH]2)CCCCC1	98%	98%	48%
COc1c(C2CCN(CCCCNC(=O)c3ccc(C)c(-c4ccc(C(F)(F)F)cc4)c3)CC2)ccc2c1CCCC2	86%	79%	76%
CC(=NNC(S)=NC(C)(C)C)c1ccccn1	99%	100%	63%
COc1cccc(Nc2nc(NCCO)c3ccccc3n2)c1.Cl	99%	88%	1%
CC(C)C[C@H](NC(=O)c1cccc(F)c1)C(=O)N[C@H](/C=N/NC(=O)c1ccccc1)CCc1ccccc1	93%	71%	0%
O=C(Nc1ccc(C(=O)OCC(c2ccccc2)c2ccccc2)cc1)N[C@@H](Cc1ccc(O)cc1)C(=O)NC1CCN(Cc2ccc(O)cc2)C1.O=C(O)C(F)(F)F (some centres not stated)	96%	0%	0%

Compound	Inhibition (Plasmodium falciparum [1])	Inhibition (Plasmodium falciparum [2])	Inhibition (HepG2)
CCOC(=O)c1ccc(NC(=O)N[C@@H](Cc2ccc(O)cc2)C(=O)NC2CCN(Cc3ccc4c(c3)OCO4)CC2)cc1.O=C(O)C(F)(F)F	86%	24%	0%
COc1ccc2[nH]c(C)cc(=NN=Cc3ccccc3Cl)c2c1	100%	100%	0%
CNCCNCc1ccc(-c2cccc(-c3nc4cc(C(F)(F)F)ccc4[nH]3)c2)cc1.O=C(O)C(F)(F)F	98%	77%	27%
COc1ccccc1CCNC(=O)c1cnc(N2CCN(c3ccncc3)CC2)c(Cl)c1.O=C(O)C(F)(F)F	98%	54%	30%
Cc1ccc2nc(C)n(C3CCN(C(=O)Cc4ccc(F)c(F)c4)CC3)c2c1	100%	100%	4%
Cl.Oc1ccc(CCCc2cc(Oc3c(I)cc(CCc4ncc[nH]4)cc3I)ccc2O)cc1	95%	7%	26%
CCN(CCCN1CCCCC1)c1cc(C)nc(Nc2cccc(OC(F)(F)F)c2)n1.O=C(O)C(F)(F)F	100%	99%	32%
CCCN(Cc1ccc(C)cc1)Cc1cc(=O)c2cc(Cl)ccc2[nH]1	86%	91%	51%
O=C(Nc1ccc(Cn2ncc(N3CCCNCC3)c(Cl)c2=O)cc1)Nc1ccc(OCc2ccccc2)cc1.O=C(O)C(F)(F)F	90%	32%	15%
Cc1cc(F)ccc1N(c1nc(-c2cc(Cl)ccc2Cl)cs1)C1CCNC1.O=C(O)C(F)(F)F (configuration not stated)	99%	3%	19%
Cl.c1ccc(-c2cc(NCCCCCCCCNc3cc(-c4ccccc4)nc4ccccc34)c3ccccc3n2)cc1	100%	72%	36%
Cc1nc(Nc2ccncc2)cc(-c2ccncc2)n1	100%	3%	6%
CC(C)C1C(O)=C(c2ccc3ccccc3c2)C(=O)N1CC1CCCCC1 (configuration not stated)	84%	43%	11%
CC(C)(C)C1CCc2onc(C(=O)Nc3cc(Cl)ccc3O)c2C1 (configuration not stated)	98%	82%	5%
Cc1cc(N[C@@H](Cc2ccccc2)C(=O)NC2CCCC2)nc(NCC2CCCCC2)n1.O=C(O)C(F)(F)F	100%	96%	18%
CC(C)c1sc(N2CCCCC2)nc1C(=O)Nc1ccc(F)cc1C(F)(F)F.O=C(O)C(F)(F)F	100%	98%	0%
Cc1cc(NCc2ccccc2)nc2cc(O)ccc12	98%	80%	0%
Cc1cc(NCC(c2ccccc2)c2ccccc2)nc(NCc2ccc(C(F)(F)F)cc2)n1	100%	79%	29%
O=C(NOCc1ccccc1)c1cc(Cl)ccc1O	83%	0%	2%

Reference: ChEMBL document CHEMBL1157539, “Thousands of chemical starting points for antimalarial lead identification” (Nature, 2010)
